DTT redox prof: compounds producing H2O2 with reducing agent – biochemical, NIH compound library profiling, artefact control for MLSCN library redox annotation, primary screen. DTT-dependent redox cycling H2O2, phenol red/HRP absorbance; 100% = 100 µM peroxide control, 0% = buffer. actives 0.03% (n = 200,000). AID 878. activation, % at 10 µM;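 active means activation of at least 50% relative to the plate's high and low controls in the primary single-dose screen; inactive means activation below 50%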;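 further: compound incubated with DTT at 0.8 mM final as the reducing agent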
SUMO HTRF inh: blocks human SUMOylation mediated by UBC9; P63279; HTRF SUMOylation assay, SAE1/SAE2 + UBC9, in vitro; inhibition, % at 35 µM; actives 0.36% (n = 290,000); in the data active means inhibition above about 50%, passing the limit was not always enough
Target sequence (P63279 whole entry, looked up): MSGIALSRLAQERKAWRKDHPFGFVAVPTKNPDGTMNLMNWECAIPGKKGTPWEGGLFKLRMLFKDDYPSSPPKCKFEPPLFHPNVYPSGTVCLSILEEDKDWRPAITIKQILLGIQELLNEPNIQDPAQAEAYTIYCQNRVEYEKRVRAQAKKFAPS
p97 ATPase inh: human p97 ATPase inhibition | AID 1481 | inhibition, % at 8 µM | actives 0.42% (n = 220,000) | recombinant p97 ATPase, Kinase-Glo ATP luminescence, 3 h; in the data active means inhibition above about 15%;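 further: 0% = DMSO vehicle and 100% = wells lacking enzyme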
PERK inh: human PERK inhibition, primary cell-based screen. Q9NZJ5. CHO PERK-DD fusion, SEAP luminescence translation reporter. inhibition, % at 5.6 µM. actives 0.17% (n = 220,000);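 active means inhibition above the mean inhibition of all tested compounds plus 3 SD, set separately per screening campaign, cut at about 2.9% in these data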;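 further: PERK kinase domain activated by AP20187 dimerizer at 100 nM; 0% = DMSO with dimerizer and 100% = rapamycin at 8.4 µM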
p97 inh conf: confirmation of human p97 ATPase inhibitors | shares compounds with p97 ATPase inh | actives 44% (n = 760) | inhibition, % at 8 µM | AID 1517 | recombinant p97 ATPase, Kinase-Glo ATP luminescence;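 active means percent inhibition of p97 ATPase above a set limit, the primary screen's mean plus 3 SD, cut at about 15% in these data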;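 further: 0% = DMSO wells and 100% = wells lacking p97 protein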
Numbers without * were called inactive; ? = inconclusive; . = no result given. In the library only some 0.69% were active in any assay of this set; here they are far more common.

SMILES	DTT redox prof	SUMO HTRF inh	p97 ATPase inh	PERK inh	p97 inh conf
O=[n+]1c2c(n([O-])c3cc(Br)ccc31)CCCC2	0	4	2	0	.
Cc1ccc(NC(=O)CSc2nn(-c3ccccc3)c(=S)s2)cc1S(=O)(=O)N(C)C	0	-48	3	0	.
Nc1ccc(N2CCOCC2)c2nonc12	-1	99*	47*	1	2
Oc1ccccc1-c1nnc(SCCN2CCOCC2)n1Cc1ccccc1	0	-8	15*	-1	5
COc1ccc(-c2cc(N)n(S(=O)(=O)c3c(F)c(F)c(F)c(F)c3F)n2)cc1OC	0	-5	22*	-1	26*
CCCCCC(=O)O/N=C(\C)c1ccn(S(=O)(=O)c2ccccc2)c1	.	-6	.	.	.
CCC(C)c1ccc(C2C3=C(Nc4nc(N)[nH]c(=O)c42)c2ccccc2C3=O)cc1 (stereo not given)	.	14	15*	0	5
CCC1CCCCN1CCCNC(=O)c1ccc(CS(=O)(=O)c2ccccc2C)o1 (stereo not given)	.	16	.	.	.
Fc1cccc(-c2nnn3c2nc(Cl)c2ccccc23)c1	0	26	7	2	.
CC(C)C(C(=O)O)N1C(=O)/C(=C/C=C/c2ccco2)SC1=S (stereo not given)	2	76*	19*	2	7
CC1=NN(c2ccc(C)cc2C)C(=O)C1C(c1ccccc1O)C1C(=O)N(c2ccc(C)cc2C)N=C1C (stereo not given)	0	41	28*	2	8
Cc1cc(=O)[nH]c(SCC(=O)c2ccc(F)c(C)c2)n1	.	15	.	.	.
Cc1[nH]c2ccccc2c1/C=N/NC(=O)c1cccs1	0	11	16*	0	22*
Nc1ccc(N2CCN(c3ccc(F)cc3)CC2)cc1	-1	15	-1	1	.
C=CC(=O)N=c1sc2ccccc2n1-c1ccccc1	5	16	18*	1	17*
CC(Sc1nnnn1-c1ccc(O)cc1)c1nc2ccccc2c(=O)[nH]1 (stereo not given)	.	17	-1	1	.
Oc1cccc(/C=N/NC(=S)Nc2cccnc2)c1O	.	-10	18*	1	35*
Cc1ccccc1NC(=O)CN1C(=O)S/C(=C\c2cccn2-c2cccc(C(=O)O)c2)C1=O	3	16	-3	1	.
O=C(Nc1ccccc1Cl)c1c(F)c(F)c(F)c(F)c1F	3	.	4	0	.
O=C(NN1C(=O)/C(=C/C=C/c2ccco2)SC1=S)c1ccncc1	.	.	40*	1	11
Cn1cccc1CC(=O)NNC(=O)Nc1ccc(Cl)cc1	0	14	19*	0	7
CN(C(=S)Nc1cccnc1)c1ccc(O)cc1	0	64	18*	1	7
N#C/C(=C(/O)c1cc2ccccc2o1)c1nc2ccccc2s1	.	23	26*	2	24*
CCCc1cc(=O)[nH]c(SCC(=O)Nc2ccc3c(c2)CCC3)n1	-10	0	15*	0	4
COC(=O)c1c(N2C(=O)Nc3ccccc3N2O)sc2c1CCCC2	0	7	9	1	.
SMILES	DTT redox prof	SUMO HTRF inh	p97 ATPase inh	PERK inh	p97 inh conf
COc1ccc2c(c1)c(/C=N/Nc1nc3ccccc3[nH]1)c(C)n2C	.	-37	33*	0	11
C(=N\Nc1nc(N2CCOCC2)nc(N2CCOCC2)n1)/c1ccco1	6	11	18*	0	9
Cc1ccc(N/C(C(Cl)=C(Cl)Cl)=C(/Cl)[N+](=O)[O-])c(C)c1	0	12	19*	1	21*
Cc1cc(/C=C2\SC(=S)NC2=O)c(C)n1-c1ccc(O)cc1	.	26	56*	1	8
COc1cc(OC)cc(C(=O)Nc2ccc(S(=O)(=O)Nc3ccccn3)cc2)c1	.	4	.	.	.
O=C(CCn1c(=S)oc2ccccc21)NC1CCCCCC1	.	1	16*	2	9
CC(=O)Oc1cc2cccc(OC(C)=O)c(=O)c2c(OC(C)=O)c1OC(C)=O	-1	30	29*	1	4
COc1cccc(NC(=O)C2CCCN2S(=O)(=O)c2ccc3c(c2)n(C)c(=O)c(=O)n3C)c1 (stereo not given)	.	-1	.	.	.
Oc1[nH]c(=S)sc1/C=C1\C(c2ccccc2)=Nc2ccccc21	1	19	23*	0	53*
CC(=O)Nc1ccc(S(=O)(=O)NCCN2CCNC2=O)cc1Cl	.	18	.	.	.
Cc1ccccc1Oc1nc2c(C)cccn2c(=O)c1/C=C(\C#N)C(=O)NC1CCS(=O)(=O)C1 (stereo not given)	.	25	15*	1	7
CCOc1ccc(Br)cc1S(=O)(=O)N1CCC(C(N)=O)CC1	0	21	15*	0	7
COC(=O)c1ccccc1NC(=S)NC(=O)C1CCCCC1	0	0	18*	0	19*
CC(C)Cc1nn2c(N)c(/C=C3\C=Nc4ccccc43)c(=O)nc2s1	-1	22	16*	2	12
CC(C)C1=Nc2cccc3cccc(c23)N1	18	8	9	0	.
CC(C)N(CC(N)=O)C(=O)Cc1coc2cc3c(cc12)CCC3	0	6	26*	1	9
CC1CCCC(C)N1C(=C(Cl)Cl)C(=C1SCCS1)[N+](=O)[O-] (stereo not given)	0	3	0	1	.
CCOC(=O)C(C)Oc1cccc2c(=O)n(CC(=O)Nc3ccc4c(c3)OCCO4)ccc12 (stereo not given)	1	10	35*	1	8
COc1cc([N+](=O)[O-])cc2sc(NC(=O)C3CC3)nc12	0	-12	0	0	.
Cc1nc2cc(-c3ccsc3-n3c(C)ccc3C)[nH]n2c(=O)c1Cl	0	41	30*	2	10
CCCCn1c(NS(=O)(=O)c2ccccc2)c(S(=O)(=O)c2ccc(C)cc2)c2nc3ccccc3nc21	100*	.	25*	0	29*
CCCCC(=O)NC(=S)Nc1cc(C(=O)O)ccc1OC	0	-3	18*	1	10
CC(=O)Nc1ccc2c(c1)OCCO2	3	27	63*	1	5
N=c1sc2ccccc2n1-c1ccccc1	3	-12	5	0	.
O=C(NCCCO)Nc1ccc2nc(-c3ccco3)c(-c3ccco3)nc2c1	1	93*	25*	1	23*
O=C(Cc1ccc(Cl)cc1)NCCCNC(=O)c1cccnc1	.	11	.	.	.
COC(=O)c1ccc(-c2ccc(C(c3c(C)[nH][nH]c3=O)c3c(C)[nH][nH]c3=O)o2)cc1	0	28	11	0	.
COc1ccc(-c2ccc(=O)[nH]n2)cc1	1	8	-8	0	.
Oc1ccc(/C=N/NC(=S)Nc2cccnc2)c(O)c1O	.	?	20*	0	20*

Screening results as filed in PubChem BioAssay.
